According to the supplement of paper PMC12067093, “Discovery and optimisation of a covalent ligand for TRIM25 and its application to targeted protein ubiquitination” (Chemical Science, 2025):
Targets with the largest changes are over-represented here; the source holds about 21,000 in all.

Compound: CC1Cc2ccccc2N1C(=O)C1CCCN(C1)C(=O)CCl (mixture of isomers) [TRIM25 ligand 11 (diastereomer mixture)]
Experiment: probe-labelled cysteine peptide fold change vs DMSO (competition) (log2 fold change); higher = less target engagement (more negative = stronger competition)
Conditions: THP-1, incubation time: 4 h
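Note: competitive chemoproteomic profiling in live THP-1 cells with an iodoacetamide desthiobiotin (IA-DTB) probe, comparing probe-labelled peptide intensities in compound-treated cells against DMSO-treated controls.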

Chain of UniProt P48059 (P48059 whole entry, looked up): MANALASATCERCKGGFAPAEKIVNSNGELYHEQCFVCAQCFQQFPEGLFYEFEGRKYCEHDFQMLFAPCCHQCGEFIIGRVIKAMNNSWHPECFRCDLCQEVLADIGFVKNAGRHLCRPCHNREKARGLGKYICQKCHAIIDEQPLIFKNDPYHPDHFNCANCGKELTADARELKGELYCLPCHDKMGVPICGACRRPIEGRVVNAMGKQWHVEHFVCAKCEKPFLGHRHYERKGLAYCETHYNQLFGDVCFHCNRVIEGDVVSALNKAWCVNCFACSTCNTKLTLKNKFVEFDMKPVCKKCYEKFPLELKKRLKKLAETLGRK
Chain of UniProt Q9Y496 (Q9Y496 whole entry): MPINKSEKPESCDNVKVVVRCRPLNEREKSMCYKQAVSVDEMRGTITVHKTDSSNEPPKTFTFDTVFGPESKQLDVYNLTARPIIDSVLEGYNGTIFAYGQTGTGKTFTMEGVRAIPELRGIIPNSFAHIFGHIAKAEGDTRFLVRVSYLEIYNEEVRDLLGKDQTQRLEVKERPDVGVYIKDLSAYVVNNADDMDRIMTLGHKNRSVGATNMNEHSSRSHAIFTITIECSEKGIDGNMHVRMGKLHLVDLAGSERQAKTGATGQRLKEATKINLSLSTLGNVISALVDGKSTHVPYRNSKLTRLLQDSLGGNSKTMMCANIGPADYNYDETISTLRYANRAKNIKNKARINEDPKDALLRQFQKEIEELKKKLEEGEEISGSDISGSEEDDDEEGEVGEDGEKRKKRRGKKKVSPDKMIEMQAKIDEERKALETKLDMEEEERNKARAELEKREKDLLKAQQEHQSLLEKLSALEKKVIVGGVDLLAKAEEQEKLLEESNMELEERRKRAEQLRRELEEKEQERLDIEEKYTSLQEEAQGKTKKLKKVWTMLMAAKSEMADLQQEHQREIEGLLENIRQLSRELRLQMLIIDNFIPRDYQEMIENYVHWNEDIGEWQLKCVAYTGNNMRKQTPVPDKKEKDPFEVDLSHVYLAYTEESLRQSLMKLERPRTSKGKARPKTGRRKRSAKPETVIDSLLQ
Chain of UniProt P52294 (P52294 whole entry, looked up): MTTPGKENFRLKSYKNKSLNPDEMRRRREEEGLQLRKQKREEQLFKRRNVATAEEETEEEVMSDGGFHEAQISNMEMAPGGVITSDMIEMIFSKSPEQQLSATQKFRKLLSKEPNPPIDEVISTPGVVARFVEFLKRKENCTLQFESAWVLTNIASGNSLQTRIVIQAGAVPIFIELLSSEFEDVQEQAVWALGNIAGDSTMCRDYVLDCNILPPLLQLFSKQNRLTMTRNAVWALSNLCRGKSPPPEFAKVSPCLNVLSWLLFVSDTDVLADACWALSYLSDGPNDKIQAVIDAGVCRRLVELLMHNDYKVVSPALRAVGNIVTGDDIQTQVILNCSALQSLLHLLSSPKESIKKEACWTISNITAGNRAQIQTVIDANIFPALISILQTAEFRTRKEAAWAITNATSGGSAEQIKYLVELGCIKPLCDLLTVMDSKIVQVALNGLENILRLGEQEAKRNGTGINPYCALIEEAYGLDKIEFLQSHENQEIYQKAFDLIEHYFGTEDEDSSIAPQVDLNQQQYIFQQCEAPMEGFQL
Chain of UniProt Q8TDW0 (Q8TDW0 whole entry, looked up): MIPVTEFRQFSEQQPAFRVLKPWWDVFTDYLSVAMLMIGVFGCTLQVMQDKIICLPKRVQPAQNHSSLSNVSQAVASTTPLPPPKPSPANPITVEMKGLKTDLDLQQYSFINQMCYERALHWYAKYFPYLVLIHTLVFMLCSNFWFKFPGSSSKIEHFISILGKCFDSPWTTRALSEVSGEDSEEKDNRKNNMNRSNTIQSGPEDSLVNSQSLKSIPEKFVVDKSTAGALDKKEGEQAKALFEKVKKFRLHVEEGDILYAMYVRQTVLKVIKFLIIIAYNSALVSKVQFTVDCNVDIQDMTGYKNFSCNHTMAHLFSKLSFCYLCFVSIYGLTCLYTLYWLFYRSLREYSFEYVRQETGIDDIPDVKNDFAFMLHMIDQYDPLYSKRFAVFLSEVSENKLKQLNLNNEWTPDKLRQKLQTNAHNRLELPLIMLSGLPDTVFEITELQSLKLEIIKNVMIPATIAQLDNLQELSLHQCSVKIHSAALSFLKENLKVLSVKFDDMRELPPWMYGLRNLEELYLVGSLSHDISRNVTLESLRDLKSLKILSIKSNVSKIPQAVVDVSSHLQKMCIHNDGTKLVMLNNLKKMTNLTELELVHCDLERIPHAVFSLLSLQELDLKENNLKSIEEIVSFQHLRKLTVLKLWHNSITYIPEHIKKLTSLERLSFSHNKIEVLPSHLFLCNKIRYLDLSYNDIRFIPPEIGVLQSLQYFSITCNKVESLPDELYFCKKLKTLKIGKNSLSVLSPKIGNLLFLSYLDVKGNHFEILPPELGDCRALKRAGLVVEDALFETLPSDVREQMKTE
Chain of UniProt O14920 (O14920 whole entry, looked up): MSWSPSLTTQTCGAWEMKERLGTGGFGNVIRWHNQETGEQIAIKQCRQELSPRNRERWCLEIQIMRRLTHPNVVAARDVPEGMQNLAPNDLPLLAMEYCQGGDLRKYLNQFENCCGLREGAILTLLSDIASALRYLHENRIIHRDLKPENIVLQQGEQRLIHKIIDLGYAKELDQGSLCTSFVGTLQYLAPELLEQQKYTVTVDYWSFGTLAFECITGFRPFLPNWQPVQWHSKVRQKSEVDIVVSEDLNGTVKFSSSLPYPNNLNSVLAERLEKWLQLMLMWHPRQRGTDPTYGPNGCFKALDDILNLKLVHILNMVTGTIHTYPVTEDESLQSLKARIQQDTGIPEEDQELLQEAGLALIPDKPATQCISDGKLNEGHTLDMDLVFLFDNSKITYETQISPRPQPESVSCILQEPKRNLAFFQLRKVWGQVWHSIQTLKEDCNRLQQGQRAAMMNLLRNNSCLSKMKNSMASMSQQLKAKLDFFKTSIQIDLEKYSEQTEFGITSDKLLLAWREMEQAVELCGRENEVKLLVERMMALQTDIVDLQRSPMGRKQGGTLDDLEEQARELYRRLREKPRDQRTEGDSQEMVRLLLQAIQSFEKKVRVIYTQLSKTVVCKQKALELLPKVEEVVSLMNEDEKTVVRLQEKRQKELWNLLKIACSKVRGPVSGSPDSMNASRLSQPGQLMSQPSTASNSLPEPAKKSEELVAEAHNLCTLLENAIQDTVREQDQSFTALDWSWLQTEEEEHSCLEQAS
Chain of UniProt Q14807 (Q14807 whole entry, looked up): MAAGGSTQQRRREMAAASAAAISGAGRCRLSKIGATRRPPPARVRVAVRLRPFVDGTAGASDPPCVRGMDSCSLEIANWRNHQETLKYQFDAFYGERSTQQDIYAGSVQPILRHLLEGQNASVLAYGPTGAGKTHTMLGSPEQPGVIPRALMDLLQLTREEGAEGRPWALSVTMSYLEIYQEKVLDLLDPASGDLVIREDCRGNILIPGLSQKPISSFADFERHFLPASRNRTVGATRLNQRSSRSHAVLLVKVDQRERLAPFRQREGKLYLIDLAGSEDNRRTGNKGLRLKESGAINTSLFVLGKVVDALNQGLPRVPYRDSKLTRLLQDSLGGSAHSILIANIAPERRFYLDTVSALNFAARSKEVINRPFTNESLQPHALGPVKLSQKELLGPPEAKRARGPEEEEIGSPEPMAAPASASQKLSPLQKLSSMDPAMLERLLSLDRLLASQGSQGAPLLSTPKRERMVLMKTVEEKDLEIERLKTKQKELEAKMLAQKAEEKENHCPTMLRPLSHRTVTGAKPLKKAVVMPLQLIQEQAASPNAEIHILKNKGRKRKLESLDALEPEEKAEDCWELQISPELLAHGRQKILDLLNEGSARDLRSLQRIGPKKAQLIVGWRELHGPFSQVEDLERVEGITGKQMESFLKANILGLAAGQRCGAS
Chain of UniProt Q8N8K9 (Q8N8K9 whole entry): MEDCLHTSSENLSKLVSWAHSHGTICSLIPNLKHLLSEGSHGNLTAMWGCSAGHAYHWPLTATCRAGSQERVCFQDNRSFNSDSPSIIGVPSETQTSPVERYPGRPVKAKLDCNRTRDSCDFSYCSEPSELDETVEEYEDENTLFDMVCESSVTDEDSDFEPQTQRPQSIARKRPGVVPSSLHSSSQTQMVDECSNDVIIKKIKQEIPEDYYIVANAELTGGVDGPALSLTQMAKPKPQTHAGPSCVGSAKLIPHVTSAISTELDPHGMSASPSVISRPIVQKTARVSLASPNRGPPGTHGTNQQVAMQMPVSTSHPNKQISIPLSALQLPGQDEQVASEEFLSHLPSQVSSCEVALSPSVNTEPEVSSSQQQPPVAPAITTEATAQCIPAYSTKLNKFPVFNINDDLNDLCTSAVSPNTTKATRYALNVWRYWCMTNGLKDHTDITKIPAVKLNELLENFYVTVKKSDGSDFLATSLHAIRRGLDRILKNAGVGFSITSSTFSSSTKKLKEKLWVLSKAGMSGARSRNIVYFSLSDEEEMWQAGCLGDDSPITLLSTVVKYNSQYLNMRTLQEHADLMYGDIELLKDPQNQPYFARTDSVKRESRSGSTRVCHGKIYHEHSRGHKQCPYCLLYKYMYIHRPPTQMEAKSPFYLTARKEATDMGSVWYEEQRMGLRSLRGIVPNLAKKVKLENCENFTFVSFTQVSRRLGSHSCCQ
Chain of UniProt O60711 (O60711 whole entry, looked up): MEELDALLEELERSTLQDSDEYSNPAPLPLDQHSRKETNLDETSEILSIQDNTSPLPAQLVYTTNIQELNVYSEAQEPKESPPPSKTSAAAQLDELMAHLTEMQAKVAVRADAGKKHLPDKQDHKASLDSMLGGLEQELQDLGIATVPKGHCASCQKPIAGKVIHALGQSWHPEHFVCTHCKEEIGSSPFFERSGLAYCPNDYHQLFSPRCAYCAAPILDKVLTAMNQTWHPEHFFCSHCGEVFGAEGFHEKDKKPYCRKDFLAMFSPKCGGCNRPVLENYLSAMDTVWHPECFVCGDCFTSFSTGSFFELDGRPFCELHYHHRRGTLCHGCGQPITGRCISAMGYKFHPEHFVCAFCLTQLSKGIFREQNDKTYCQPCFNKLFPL

Target	probe-labelled cysteine peptide fold change (10 µM)	probe-labelled cysteine peptide fold change (50 µM)
IGF2R_P11717_149_TLGTPEFVTATECVHYFEWR (UniProt P11717)	-0.0703	-0.305
LANCL2_Q9NS86_367_GYGICHGTAGNGYSFLSLYR (UniProt Q9NS86)	0.0845	-0.0445
ITGB2_P05107_481_NCECQTQGR (UniProt P05107)	-0.17	-0.216
LPXN_O60711_155_GHCASCQK (UniProt O60711)	0.00581	0.145
IVD_P26440_136_ASGAVGLSYGAHSNLCINQLVR (UniProt P26440)	0.0597	-0.151
IGF2R_P11717_1783_TSECDFVFEWETPVVCPDEVR (UniProt P11717)	-0.144	-0.672
LGALS1_P09382_3_ACGLVASNLNLKPGECLR (UniProt P09382)	-0.0986	-0.246
LIMS3_P0CW19-2_121+132_KYCEHDFQMLFAPCCHQCGEFIIGR<|>LIMS1_P48059_59+70_KYCEHDFQMLFAPCCHQCGEFIIGR (UniProt P48059+P0CW19)	-0.18	-0.291
LRRC8C_Q8TDW0_599_MTNLTELELVHCDLER (UniProt Q8TDW0)	0.076	0.0824
IRF3_Q14653_267_HVLSCLGGGLALWR (UniProt Q14653)	-0.17	0.346
LGALS1_P09382_17_ACGLVASNLNLKPGECLR (UniProt P09382)	-0.0469	-0.0291
LIMS1_P48059_193+196_MGVPICGACR (UniProt P48059)	-0.089	-0.114
IKBKB_O14920_524_EMEQAVELCGR (UniProt O14920)	0.182	0.0969
ITGB2_P05107_386_VTYDSFCSNGVTHR (UniProt P05107)	0.0533	-0.0395
KLHL26_Q53HC5_383_SGEGAVDACYR (UniProt Q53HC5)	0.33	0.211
KIAA1958_Q8N8K9_246_PKPQTHAGPSCVGSAK (UniProt Q8N8K9)	-0.0886	-0.293
KPNA1_P52294_424_YLVELGCIK (UniProt P52294)	0.213	0.184
KDM3A_Q9Y4C1_814_PACPASTSPLNWLADLTSGNVNK (UniProt Q9Y4C1)	0.0136	-0.377
ITSN2_Q9NZM3_1429_ENSDRLEWIQAHVQCEGLAEQLIFNSLTNCLGPR (UniProt Q9NZM3)	-0.507	-0.633
KIF3A_Q9Y496_230_SHAIFTITIECSEK (UniProt Q9Y496)	0.112	-0.0259
INPP5F_Q9Y2H2_725_DTLQCIAEMLQITK (UniProt Q9Y2H2)	0.173	0.242
KIF22_Q14807_201_VLDLLDPASGDLVIREDCR (UniProt Q14807)	-0.154	-0.158
IARS2_Q9NSE4_819_SCQTALVEILDVIVR (UniProt Q9NSE4)	0.153	-0.107
LIG3_P49916_499_KCPNGMFSEIKYDGER (UniProt P49916)	0.24	0.59
INTS6L_Q5JSJ4_745_NCSLSVDDQK (UniProt Q5JSJ4)	0.156	-0.0158
KNTC1_P50748_911_IIDLIDREQGEDCLLLLK (UniProt P50748)	0.282	0.137
